According to the supplement of paper PMC6555819:

Key:
Test in all cases: PBM binding z-score (relative to random genomic background probes); higher = stronger binding; sequences stand for … in GC…GCGATTGACAGCGTAGAATGAAGG
[1] = test system: RARb homodimer (NR concentration 270 nM)
How it was run: (§1)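 Ligand-free nuclear receptor dimers were applied to custom Agilent 4×180K protein-binding microarrays whose double-stranded probes carried direct-repeat seeds, single-nucleotide variants, half-site ablations and random human genomic background sequences in 34-nt variable regions. Incubation lasted 1 h. Binding z-scores were computed against the random background probes from regression-normalized fluorescence.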

[2] = test system: RARg:RXRa (NR concentration 270 nM, RXRa partner concentration 90 nM)
How it was run: as §1

[3] = test system: RARg homodimer (NR concentration 270 nM)
How it was run: as §1

[4] = test system: RXRa DBDmut IVT, anti-RXR (DBD mutation: RXRa K156A/R161A, NR concentration 90 nM)
How it was run: as §1

[5] = test system: RXRa homodimer (NR concentration 180 nM)
How it was run: as §1

[6] = test system: THRa:RXRa (NR concentration 90 nM, RXRa partner concentration 90 nM)
How it was run: as §1

[7] = test system: THRa homodimer (NR concentration 90 nM)
How it was run: as §1

[8] = test system: VDR:RXRa (NR concentration 270 nM, RXRa partner concentration 90 nM)
How it was run: as §1

[9] = test system: VDR homodimer (NR concentration 270 nM)
How it was run: as §1

Sequence | PBM binding z-score [1] | PBM binding z-score [2] | PBM binding z-score [3] | PBM binding z-score [4] | PBM binding z-score [5] | PBM binding z-score [6] | PBM binding z-score [7] | PBM binding z-score [8] | PBM binding z-score [9]
AGAATGAGGTTAAGATCAGCGAAACAGAATACAT | 0.64 | 1.9 | 1.45 | 0.594 | 2.39 | 2.27 | 0.587 | 0.872 | 0.524
ATCTCTAGGTATGACTCAGTTCAGTGAAGAACGC | 0.676 | 0.285 | 0.329 | 0.685 | 0.0899 | 0.451 | 0.83 | 1.01 | 1.5
TGAATGAGGTTAAGGATCAGGGAACGTGGCGTCG | 0.892 | 1.97 | 1.38 | 0.394 | 2.62 | 2.49 | 0.88 | 0.99 | 0.15
CCTAGCAGGCCAGGGACACTCAAGCATTTCGCTT | 0.112 | -0.238 | -0.144 | -0.269 | -0.377 | 0.512 | 0.193 | -0.417 | -0.34
CGTCCAAGGGCAAGGTCAGTGAAAGAGACTCGAA | 3.82 | 3.23 | 4.43 | 1.07 | 2.23 | 2.9 | 1.11 | 1.59 | 1.21
GGGACTGGGGCAAAGCAGGTTACCATAAGGTTGG | 1.75 | 0.941 | 0.994 | -1.03 | 0.55 | 3.3 | 1.32 | 0.732 | 0.624
AGAATGAGGTGAAGATCAGGGAAACAGAATACAT | 0.949 | 1.15 | 1.09 | -0.551 | 1.05 | 2.77 | 1.32 | 0.178 | 0.103
ACTTGTTGGTCAGCTGAGGTCACACACAATTCGG | 4.48 | 4.18 | 4.01 | 1.38 | 3.99 | 5.15 | 5.03 | 4.61 | 3.16
TCTATGAGTTGAAGGGCAACCGACGAGTCCGTTT | 1.12 | 0.637 | 0.461 | 1.55 | 0.971 | 0.511 | -0.405 | 0.953 | 1.57
CTAGAAAGGTCGGTTGAGGTGAGTATACGGATAA | 2.53 | 2.76 | 2.97 | 1.01 | 2.5 | 4.81 | 1.71 | 2.4 | 1.05
CCTACTGGGCCAGTCAGAGGTCATTGATCATATG | 3.65 | 3.94 | 2.79 | 0.705 | 3.71 | 2.94 | 1.03 | 3.67 | 3.27
ACTTACTGGTCAACGAGGTTATAGCACGCGTATA | 1.88 | 1.72 | 1.94 | 1.16 | 1.85 | 2.26 | 1.22 | 5.15 | 1.71
ACTAGTTGGTCAGCTGAGGGCACACACAATTCGG | 2.11 | 0.999 | 1.42 | 0.326 | 0.707 | 3.55 | 1.29 | 1.2 | 0.929
CATCGGAGGACAACAGGAGGTCAGAGCTGCCAGA | 3.62 | 3.59 | 3.48 | 0.373 | 2.29 | 3.01 | 1.31 | 2.21 | 1.1
TCTATTGGTTGATTAGGGCAACCGAAACAGCGGA | 0.698 | 0.341 | 0.499 | 0.712 | 0.317 | 0.871 | 0.352 | 0.547 | 0.054
ATCTGTAGGTTAGCTGGGGTCATTCAGACTAGGC | 3.81 | 4.01 | 3.04 | 1.83 | 5.13 | 5.16 | 3.21 | 6.14 | 5.38
CCTAGTTGGTAAAGGTCACACACGCTATAGGTAC | 5.1 | 6.22 | 6.12 | 2.1 | 6.73 | 4.12 | 2.03 | 4.9 | 3.54
CTTCCAAGGTCATAGGAGGTCAGTGAAGACAGAT | 5.3 | 7 | 7.48 | 3.89 | 7.13 | 5.26 | 3.21 | 6.66 | 4.49
CCGACCGGGGCATAAGGTTACCATAAGCCAGCCC | 2 | 2.18 | 1.62 | -0.289 | 1.68 | 2.57 | 1.66 | 0.666 | 0.0101
CCTACTGGGCCTAAAAGGTCATTGATGCCGATAA | 4.24 | 4.67 | 3.93 | 0.753 | 4.91 | 3.08 | 0.544 | 4.38 | 2.73
ACTAGCAGGCCACGTTTGGGTCACTCAAACAAAG | 1.91 | 2.05 | 1.58 | -0.109 | 0.813 | 2.64 | 1.28 | 0.312 | -0.0731
AAATGTAGGTTACATCCGGGTCATTCAGGCTATG | 2.82 | 3.7 | 2 | 1.3 | 3.08 | 3.67 | 2.22 | 4.17 | 3.16
TAGCCTAGGTCATTGGGCCAGTGTAGTACGCATC | 3 | 3.57 | 4.14 | 1.61 | 2.7 | 2.94 | 0.8 | 2.12 | 1.07
GCGGCTAGGTCAGGTTGGTCAGCTAACGGGTACG | 2.8 | 2.47 | 3.36 | 0.271 | 1.07 | 1.85 | 0.788 | 0.482 | 0.247
AGAACGAGGACACGCTGAGTTGATAGCAGAGTAG | 0.357 | 0.807 | 1.74 | 0.835 | -0.00543 | 3.15 | 2.29 | 0.161 | 1.14
CATACAGGGTCAGCTGGGCCAGAGTAGGGACGGC | 3.31 | 4.6 | 4.97 | 1.48 | 4.64 | 3.12 | 0.678 | 3.63 | 1.18
